In PubChem BioAssay (Tox21):
Where “and” joins values, the source holds several entries; their conditions need not be identical. Identical values can stand only once. Records with an inconclusive call do not appear. A structure can be active in one record and inactive in another. Calls of active or inactive are those of the source. Unless noted, calls follow the shape of the dose curve; as a rule, active = well fitted curve in the direction sought with a large enough effect in the repeat runs; inconclusive = weak or mixed curves; inactive = no such curve, though single readings can be large; an effect the other way counts as inactive or inconclusive.

Tests used:
[1] = target: Aryl hydrocarbon receptor (Homo sapiens) (UniProt P35869); experiment: qHTS assay to identify small molecule that activate the aryl hydrocarbon receptor (AhR) signaling pathway (AID 743085); settings: HepG2 AhR-luc (HG2L7.5c1), luciferase, 24 h; series mostly up to 70.3 µM; also: nearly all actives have a fitted effect of over 15% in size; also: potency is read from the fitted curve at half-maximal effect;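 as to activation: HG2L7.5c1 human HepG2 liver cells with stably integrated DRE-driven firefly reporter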
Aryl hydrocarbon receptor (Homo sapiens), sequence (P35869 whole entry, looked up): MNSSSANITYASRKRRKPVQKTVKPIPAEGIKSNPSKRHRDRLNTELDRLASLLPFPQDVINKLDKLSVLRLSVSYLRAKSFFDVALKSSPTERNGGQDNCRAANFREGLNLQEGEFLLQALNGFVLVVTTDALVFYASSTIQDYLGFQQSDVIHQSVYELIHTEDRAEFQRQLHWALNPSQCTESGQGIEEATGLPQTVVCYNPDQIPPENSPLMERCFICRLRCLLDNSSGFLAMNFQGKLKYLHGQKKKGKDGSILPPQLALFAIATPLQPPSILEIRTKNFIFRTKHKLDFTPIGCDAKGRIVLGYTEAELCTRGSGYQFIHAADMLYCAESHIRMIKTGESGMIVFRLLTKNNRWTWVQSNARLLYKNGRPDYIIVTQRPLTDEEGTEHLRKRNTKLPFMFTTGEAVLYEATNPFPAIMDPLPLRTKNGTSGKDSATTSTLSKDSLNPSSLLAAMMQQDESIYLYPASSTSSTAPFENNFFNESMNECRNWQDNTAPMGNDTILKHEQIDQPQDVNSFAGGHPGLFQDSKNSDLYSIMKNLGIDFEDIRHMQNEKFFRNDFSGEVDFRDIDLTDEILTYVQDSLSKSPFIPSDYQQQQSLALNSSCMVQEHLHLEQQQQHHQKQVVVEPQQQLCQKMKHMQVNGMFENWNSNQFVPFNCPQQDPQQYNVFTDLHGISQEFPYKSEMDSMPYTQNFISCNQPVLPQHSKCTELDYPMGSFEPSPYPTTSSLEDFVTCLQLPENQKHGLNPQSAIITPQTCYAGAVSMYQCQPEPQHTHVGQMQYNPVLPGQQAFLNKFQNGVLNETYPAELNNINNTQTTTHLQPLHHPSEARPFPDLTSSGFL
How it was run: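 HepG2 cells stably carrying a 20-DRE firefly luciferase reporter (HG2L7.5c1) treated with compound for 24 hr at 37C. Luciferase read by ONE-Glo luminescence, with CellTiter-Fluor viability read first.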

[2] = qHTS assay to identify small molecule that activate the aryl hydrocarbon receptor (AhR) signaling pathway - cell viability counter screen (AID 743086); settings: HepG2-AhR-luc viability, CellTiter-Fluor, 24 h; series mostly up to 70.3 µM;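 also: HepG2 liver cells carrying the AhR DRE luciferase reporter; nearly all actives have a fitted effect of over 45% in size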
How it was run: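 HepG2-AhR-luc (HG2L7.5c1) cells, 4000/well, were preincubated 5 h at 37C, exposed to compound in qHTS format for 24 hr at 37C, then given CellTiter-Fluor for 30 min; viability was read as fluorescence in the reporter wells.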

[3] = qHTS assay to identify small molecule antagonists of the peroxisome proliferator-activated receptor gamma (PPARg) signaling pathway - cell viability counter screen (AID 743194); settings: PPARg-bla HEK293H viability, CellTiter-Glo luminescence, 17 h; Potency: co-treated with 50 nM rosiglitazone unless noted; series mostly up to 62.6 µM; also: nearly all actives have a fitted effect of over 55% in size
How it was run: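 PPARg-UAS-bla HEK293H cells were plated, rested 5 h at 37 C, then treated with compounds plus rosiglitazone (50 nM final) for 17 h at 37 C; viability was then read by CellTiter-Glo luminescence after 30 min at room temperature.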

[4] = qHTS assay for small molecule agonists of the antioxidant response element (ARE) signaling pathway - cell viability counter screen (AID 743203; calls by dose curve; also: nearly all actives have a fitted effect of over 55% in size; also: potency is read from the fitted curve at half-maximal effect); settings: ARE-bla HepG2 viability, CellTiter-Glo luminescence, 16 h; series mostly up to 73.3 µM
How it was run: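 Viability counter screen: CellTiter-Glo luminescence, read after 30 min at room temperature, in ARE-bla HepG2 wells. Compound exposure lasted 16 h at 37C/5% CO2, following a 5 h pre-incubation of the cells after plating.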

[5] = qHTS assay for small molecule activators of the heat shock response signaling pathway - cell viability counter screen (AID 743209); settings: HSE-bla HeLa viability, CellTiter-Glo luminescence, 5 h; series mostly up to 62.6 µM; also: nearly all actives have a fitted effect of over 50% in size; also: potency is read from the fitted curve at half-maximal effect
How it was run: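 Cytotoxicity counter screen run in the same wells as the heat-shock bla reporter assay: HeLa HSE-bla cells, 5 h compound exposure at 37 C, viability read by CellTiter-Glo luminescence.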

[6] = qHTS assay for small molecule activators of the heat shock response signaling pathway (AID 743210; active = well fitted activation curve with a large enough effect in the signal ratio in the repeat runs, with a control signal flat, not every such curve was filed as active; the % refers to the signal ratio; also: potency is read from the fitted curve at half-maximal effect); settings: HeLa HSE-bla reporter, beta-lactamase ratio, 5 h; series mostly up to 62.6 µM
How it was run: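 Heat shock element–beta-lactamase HeLa reporter cells; qHTS with compounds for 5 h at 37 C; detection by FRET substrate fluorescence after 2.5 h at RT.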

[7] = qHTS assay to identify small molecule agonists of the peroxisome proliferator-activated receptor delta (PPARd) signaling pathway - cell viability counter screen (AID 743211); settings: PPARd-bla HEK293H viability, CellTiter-Glo luminescence, 17 h; series mostly up to 62.6 µM; also: nearly all actives have a fitted effect of over 55% in size; also: potency is read from the fitted curve at half-maximal effect
How it was run: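 PPARd-bla HEK293H cells (3000/well) were pre-incubated 5 h at 37 C, then exposed to compound for 17 h at 37 C. After 2 h with LiveBLAzer substrate, CellTiter-Glo was added to the same wells; luminescence read after 30 min at room temperature.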

[8] = target: Peroxisome proliferator-activated receptor gamma (Homo sapiens) (UniProt P37231); experiment: qHTS assay to identify small molecule antagonists of the peroxisome proliferator-activated receptor gamma (PPARg) signaling pathway (AID 743191; calls by dose curve; also: potency is read from the fitted curve at half-maximal effect; nearly all actives have a fitted effect of over 30% in size); settings: HEK293H PPARg-UAS-bla, beta-lactamase ratio, antagonist, 17 h; series mostly up to 62.6 µM
Peroxisome proliferator-activated receptor gamma (Homo sapiens), sequence (P37231 whole entry, looked up): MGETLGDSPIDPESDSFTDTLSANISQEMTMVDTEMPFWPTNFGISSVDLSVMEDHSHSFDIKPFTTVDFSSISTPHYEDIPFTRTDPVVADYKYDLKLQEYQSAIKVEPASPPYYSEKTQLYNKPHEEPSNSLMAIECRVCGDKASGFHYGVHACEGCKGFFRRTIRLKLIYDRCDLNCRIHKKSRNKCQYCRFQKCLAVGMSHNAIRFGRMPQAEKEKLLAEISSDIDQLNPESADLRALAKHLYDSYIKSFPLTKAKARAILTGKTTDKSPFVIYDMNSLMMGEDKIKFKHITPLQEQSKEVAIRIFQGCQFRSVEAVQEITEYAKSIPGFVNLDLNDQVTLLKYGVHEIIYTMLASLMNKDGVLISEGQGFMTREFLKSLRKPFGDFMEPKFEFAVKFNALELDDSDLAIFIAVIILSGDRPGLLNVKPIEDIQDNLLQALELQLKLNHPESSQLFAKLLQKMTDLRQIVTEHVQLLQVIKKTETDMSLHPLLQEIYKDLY
How it was run: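 GeneBLAzer PPARg UAS-bla HEK293H cells carrying a UAS-driven beta-lactamase reporter were plated at 3000 cells/well, preincubated 5 h at 37C, then given compound for 17 h at 37C; LiveBLAzer B/G FRET substrate was read after 1 h at room temperature.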

[9] = qHTS assay for small molecule agonists of the antioxidant response element (ARE) signaling pathway (AID 743202; active = well fitted activation curve with a large enough effect in the signal ratio in the repeat runs, not every such curve was filed as active; the % refers to the signal ratio); settings: HepG2 ARE-bla reporter, beta-lactamase FRET, 16 h; series mostly up to 73.3 µM
How it was run: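 Following a 16 h, 37 C exposure of reporter HepG2 cells (ARE-driven beta-lactamase, 2,000 cells/well) to compounds, FRET substrate was applied for 2 h at room temperature and fluorescence intensity recorded.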

[10] = target: Peroxisome proliferator-activated receptor gamma (Homo sapiens) (UniProt P37231); experiment: qHTS assay to identify small molecule agonists of the peroxisome proliferator-activated receptor gamma (PPARg) signaling pathway (AID 743094; active = well fitted activation curve with a large enough effect in the signal ratio in the repeat runs, not every such curve was filed as active; the % refers to the signal ratio); settings: HEK293H PPARg-UAS-bla, beta-lactamase FRET ratio, 17 h; series mostly up to 57 µM
How it was run: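 Agonist activity was taken from a beta-lactamase reporter (FRET substrate, 1 h at room temperature) in HEK293H cells carrying a PPARg UAS-bla construct. Compounds in DMSO were incubated 17 h at 37C after a 5 h cell pre-incubation.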

Measured: Potency

C[C@]12CCC(=O)C[C@@H]1CC[C@@H]1[C@@H]2CC[C@]2(C)[C@@H](O)CC[C@@H]12
inactive: [1] | [2] | [3] | [4] | [5] | [6] | [7]

N#Cc1cc(Br)c(O)c(Br)c1
inactive: [2] | [3] | [4] | [5] | [6] | [7]
active: [8] 54.9 µM and 21.1 µM

Nc1ccc(-c2ccc(N)c(N)c2)cc1N
active: [1] 484 nM and 3.06 µM
inactive: [3] | [4] | [5] | [7]

Brc1ccc(Oc2cc(Br)c(Br)cc2Br)c(Br)c1
active: [7] 22 µM
inactive: [1] | [2] | [3] | [5] | [6]

O=c1oc2ccccc2c(O)c1C(CC(O)c1ccc(-c2ccc(Br)cc2)cc1)c1ccccc1 (stereo unspecified)
inactive: [1] | [2] | [4] | [7]
active: [5] 41.3 µM

O=Cc1ccco1
inactive: [1] | [2] | [3] | [4] | [5] | [6] | [7]

NNC(=S)NN
inactive: [2] | [3] | [9] | [4] | [5]
active: [6] 1.79 µM and 4.36 µM

CCOc1cc(C=O)ccc1O
inactive: [2] | [3] | [9] | [4] | [5] | [6]

Nc1ccc(Cl)cc1N
active: [1] 11.3 µM and 13.7 µM
inactive: [3] | [5] | [7]
inactive and 6.11 µM (active): [4]

CN(C)c1ccc(C(=O)c2ccc(N(C)C)cc2)cc1
inactive: [3] | [4] | [5] | [6]
active: [1] 428 nM and 3.86 µM

CCCCCCCCC(=O)NCc1ccc(O)c(OC)c1
inactive: [2] | [10] | [3] | [4] | [5] | [6] | [7]

ClC1C(Cl)C(Cl)C(Cl)C(Cl)C1Cl (stereo unspecified)
inactive: [1] | [2] | [3] | [4] | [5] | [6] | [7]

CCCCN(CCCC)N=O
inactive: [1] | [2] | [3] | [4] | [5] | [6] | [7]

CCCCOCCOP(=O)(OCCOCCCC)OCCOCCCC
inactive: [2] | [10] | [3] | [4] | [5] | [6]
